Test results published in PubChem BioAssay (Tox21).
Inconclusive results are not listed. Where a call stands in place of a potency, no number is given. Unmarked numbers belong to inactive results. Active and inactive are the calls of the source. Calls follow the shape of the dose curve; as a rule, active = well fitted cell-killing curve with a large enough effect in the repeat runs; inconclusive = weak or mixed curves, or effect the other way; inactive = flat fitted curve, though single readings scatter.

Test: Nuclear factor erythroid 2-related factor 2/antioxidant responsive element (Nrf2/ARE) small molecule agonists: qHTS cell viability counter screen in human keratinocytes (AID 1919968); also: nearly all actives have a fitted effect of over 55% in size
How it was run: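 Stably transfected HaCaT (KeratinoSens), 1,500/well. Test agents in DMSO were applied for 23 h, 37 C/5% CO2. CellTiter-Fluor was incubated 1 h before the fluorescence read.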

Row | SMILES | Potency | activity change, negative = cytotoxicity
1 | CC(C)CCCCCCOC(=O)CCCCC(=O)OCCCCCCC(C)C | inactive | –
2 | c1ccc(COCc2ccccc2)cc1 | inactive | –
3 | CO[Si](OC)(OC)OC | inactive | –
4 | Cn1c(N)c(N=O)c(=O)n(C)c1=O | inactive | –
5 | CC(N)C(=O)OC(C)(C)Cc1ccc(Cl)cc1 (centres undefined) | inactive | –
6 | CCCCCCCCCCCCCCBr | inactive | –
7 | CC(NN)c1ccccc1 (centres undefined) | – | -0.107% [at 19 µM]
8 | FC(F)(F)C(F)(F)C(F)(F)C(F)(F)C(F)(F)C(F)(F)C(F)(F)C(F)(F)C(F)(F)C(F)(F)F | – | 2.36% [at 8.39 µM]
9 | CSc1cnc(C)cn1 | inactive | –
10 | CC1OC(=O)C(C)OC1=O (centres undefined) | inactive | –
11 | CN1CCC(=C2c3ccccc3CCc3sccc32)CC1 | inactive | –
12 | O=CC(=O)c1ccccc1 | inactive | –
13 | Cc1ccccc1C(=O)O | inactive | –
14 | CC(C)=CCC1=C(O)c2ccccc2C(=O)C1=O | inactive | –
15 | CCCC(C)C | inactive | –
16 | Nc1c2c(nc3c1CCC3)CCCC2 | inactive | –
17 | O=C(O)Cc1ccc2c(c1)C(=O)c1ccccc1CO2 | inactive | –
18 | CCn1cc(C(=O)O)c(=O)c2cc(F)c(N3CCNC(C)C3)c(F)c21 (centres undefined) | inactive | –
19 | Oc1cccc2cc3cccc(O)c3c(O)c12 | inactive | –
20 | CCCCCCCCCCCCC | inactive | –
21 | Nc1ccc(S(=O)(=O)O)cc1 | inactive | –
22 | O=C(c1ccc(O)cc1)c1ccc(O)cc1 | inactive | –
23 | CCCCC1=NC2(CCCC2)C(=O)N1Cc1ccc(-c2ccccc2-c2nn[nH]n2)cc1 | inactive | –
24 | O=C(OCc1ccccc1)C(=O)OCc1ccccc1 | inactive | –
25 | CCOC(=O)[C@H](CCc1ccccc1)N[C@@H](C)C(=O)N1Cc2cc(OC)c(OC)cc2C[C@H]1C(=O)O | inactive | –
26 | O=C1CCCCCCCCCCOCCCCO1 | inactive | –
27 | CCC(=O)OC(=O)CC | inactive | –
28 | CC(C)(C)NCC(O)COc1ccc(NC(=O)NC2CCCCC2)cc1 (centres undefined) | inactive | –
29 | CCCCCCCC1CCCC1=O (centres undefined) | inactive | –
